# Screening data from PubChem BioAssay.
# In the library only some 11% were active in any assay of this set; here they are far more common.
# USP30 inh: blocks human USP30 ubiquitin-rhodamine cleavage | Q70CQ3 | purified USP30, Ub-rhodamine cleavage fluorescence | AID 1645860 | 47,000 compounds, 5.3% hits | inhibition, % at 25 µM
# USP28 inh: inhibitors of human USP28 deubiquitinase. 47,000 compounds, 3% hits. inhibition, % at 25 µM. purified USP28, Ub-rhodamine cleavage fluorescence, 30 min
# USP17 block: inhibitors of human USP17 deubiquitinase | purified USP17, Ub-rhodamine cleavage fluorescence, 3 h | inhibition, % at 50 µM | 47,000 compounds, 6.5% hits
# The depositor's hits bear a star; i = inactive; . = no result given. Cut-off read from the data, not from the text of the source: active = inhibition above about 30%; inactive = the rest.
SMILES,USP30 inh,USP28 inh,USP17 block
Cn1c(SCC(=O)Nc2ccccc2Br)nnc1-c1ccccn1,14,8,9
Cc1ccc(S(=O)(=O)N2CCC(C(=O)OCC(=O)Nc3ccc(OC(F)(F)F)cc3)CC2)cc1C,43*,13,31*
CN1CCC(N2CCC[C@H]2c2nc(-c3ccc(-c4cncnc4)nc3)no2)CC1,-79,-10,-49
Cc1ccc(-c2nn(-c3ccc(F)cc3)c3c2cnc2cc4c(cc23)OCCO4)cc1,-23,0,5
CC(=O)N1CCCC(c2nc(N3CCOCC3)ncc2-c2cccnc2)C1 (stereo unspecified),37*,24,23
COc1ccc(-c2ccc(-c3nnn(CC(N)=O)n3)cc2)cc1,-26,3,21
Cc1ccc(C)c(NC(=O)COC(=O)C(Cc2c[nH]c3ccccc23)NC(=O)c2ccccc2Cl)c1 (stereo unspecified),13,15,20
CN1[C@@H](CCC(=O)N2CCN(c3ccccn3)CC2)CNC(=O)[C@@H]2[C@H]1CCN2C1CCCCC1,-2,25,-55
O=C(COc1ccccc1-c1nc(-c2ccccc2)no1)Nc1ccccc1,8,0,14
O=C(Nc1ccccc1)C1CCN(S(=O)(=O)c2cccc3cnccc23)CC1,-9,1,19
CC(C)CCN1Cc2c(C(=O)NCc3ccccc3)ncn2-c2ccccc2S1(=O)=O,42*,23,19
CC1CCN(C(=O)c2cc(-c3cccnc3)n[nH]2)CC1,.,.,-12
O=C(CN(C(=O)CCC(=O)Nc1ccccn1)c1cccc(F)c1)NCc1ccc(F)cc1,33*,8,14
O=c1ccc(-c2noc(/C=C/c3ccc4c(c3)OCO4)n2)c[nH]1,6,9,47*
CN1CC(NC(=O)/C=C/c2ccc3c(c2)OCO3)CC1=O (stereo unspecified),-2,0,-6
O=C(c1ccccc1)N1CCCCCC1C1CCN(Cc2nc(C3CC3)no2)CC1 (stereo unspecified),-17,-12,-23
Cc1cc(-c2cc3nc4c(c(=O)n3[nH]2)CN(Cc2ccc(C)o2)CC4)no1,2,19,46*
COc1ccc(OCCn2c(C3CC(=O)N(c4cccc(C)c4)C3)nc3ccccc32)cc1 (stereo unspecified),34*,7,76*
COc1ccc(C2(C(=O)N(C)Cc3cccnc3OC)CC2)cc1,21,5,10
CC(=O)Nc1cccc(N2CC(C(=O)NCCc3ccc(Cl)cc3)CC2=O)c1 (stereo unspecified),-15,-6,-3
COc1ccc(CC(=O)N2CCc3cc(OC)c(OC)cc3C2COc2ccc([N+](=O)[O-])cc2)cc1 (stereo unspecified),44*,13,2
O=C(c1ccc(OCC2CCN(C(=O)c3ccccc3)CC2)cc1)N1CCOCC1,5,-4,-2
CCn1cc(-c2nc(-c3ccccn3)no2)c(=O)c2cc(F)ccc21,23,14,58*
O=C(Nc1ccc2c(c1)OCCO2)c1cc(CN2CCOCC2)on1,9,53*,.
O=C1CC(c2ccccc2F)c2c(nc(-c3ccccc3)[nH]c2=O)N1 (stereo unspecified),10,4,6
SMILES,USP30 inh,USP28 inh,USP17 block
CCOC(=O)c1csc(-c2cn(C(C)C)c(=O)n(Cc3ccccc3)c2=O)n1,-4,-11,30
Fc1cccc(CNc2cc(-n3ccnc3)ncn2)c1,15,32*,4
O=C(NCC1CC1)C1CCN(c2cnc(N3CCCCCC3)nc2)CC1,.,.,-27
O=C(NCc1cccnc1)C1CCN(c2cc(N3CCOCC3)ncn2)CC1,43*,13,11
COc1ccc(NS(=O)(=O)c2cc(C(=O)N3CCOCC3)ccc2C)cc1,1,-4,7
Cc1ccc(-n2c(=O)c3ccccc3n(Cc3c(F)cccc3Cl)c2=O)cc1,0,6,62*
CC(C)C12CN3CC(C(C)C)(CN(C1)C3c1ccc([N+](=O)[O-])o1)C2=O (stereo unspecified),17,11,17
CN(C(=O)c1cccc2ncccc12)c1ccccc1,-49,-10,8
CN1CC[C@@H]2[C@H]1C(=O)NC[C@H](CCC(=O)N1CCN(c3ccccn3)CC1)N2C,26,44*,-70
CCCc1c(C(=O)NC2CCCCC2)cnn1-c1ccc(Cl)cc1,21,7,36*
CCc1ccccc1NC(=O)CCC(=O)N1CCOc2ccc(C)cc21,16,11,-6
COc1ccc2cc(CNCCN3CCOCC3)c(=O)[nH]c2c1,-147,-33,-27
O=C(CCC1=NS(=O)(=O)c2ccccc2N1)NCCc1ccc(Cl)cc1,1,-1,-4
CCCc1nc2sc3c(NCCc4ccc(OC)c(OC)c4)ncnc3c2c2c1CCC2,-46,67*,-23
O=C1CCN(C(=O)c2ccc(C(=O)c3ccccc3)cc2)CC1,20,3,13
